Screens as filed in PubChem.
GSH fluor: compound fluorescence on glutathione beads, profiling panel, artefact control, biophysical, 488/530 nm, flow cytometry; GSH beads flow cytometry, compound fluorescence 488/530 nm; hits give high values; hit rate 0.25% among 190,000; fluorescence (KMESF) at 10 µM; in the data active means fluorescence above about 89;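 further: glutathione beads carrying GST-tagged Bcl family fusion proteins plus one bare bead set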
RGS8-Gao reg: RGS8-Galphao binding modulators, primary screen, biochemical, multiplexed bead flow cytometry; Guanine nucleotide-binding protein G(o) subunit alpha (Homo sapiens), P09471; actives lie on both sides; response (percent of control binding), % at 10 µM; hit rate 0.34% among 220,000; AID 1423, 2008; in the data active means response below about 60% or above about 140%; inactive means in between;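 further: Galphao activated as the GDP aluminium fluoride complex binding bead-coupled RGS8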
Target sequence (P09471 whole entry, looked up): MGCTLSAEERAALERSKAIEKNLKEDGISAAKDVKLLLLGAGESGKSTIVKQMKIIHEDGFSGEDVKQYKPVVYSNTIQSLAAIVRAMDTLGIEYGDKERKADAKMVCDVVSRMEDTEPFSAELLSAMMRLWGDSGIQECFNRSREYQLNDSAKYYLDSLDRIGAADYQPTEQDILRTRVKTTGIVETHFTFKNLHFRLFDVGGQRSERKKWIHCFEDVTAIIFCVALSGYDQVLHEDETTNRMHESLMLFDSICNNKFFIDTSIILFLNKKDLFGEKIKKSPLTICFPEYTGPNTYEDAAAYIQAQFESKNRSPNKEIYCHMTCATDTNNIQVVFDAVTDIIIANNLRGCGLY
RGS7-Gao: RGS7-Galphao binding modulators, primary screen, biochemical, multiplexed bead flow cytometry | Guanine nucleotide-binding protein G(o) subunit alpha (Homo sapiens), P09471 | actives lie on both sides | binding response (% of control), % at 10 µM | hit rate 0.35% among 220,000 | AID 1439, 2008; in the data active means binding response below about 49% or above about 150%; inconclusive means no clear call, values can overlap the other calls; inactive means in between;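 further: fluorescent Galphao held in activated GDP-AlF4 state binding bead-coupled RGS7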
RGS16-Gao HTS: modulators of RGS16 binding to Galphao, primary screen, biochemical, human proteins, multiplexed bead flow cytometry; Regulator of G-protein signaling 16 (Homo sapiens) + Guanine nucleotide-binding protein …; bead-based flow cytometry RGS16-Galphao binding, fluorescence; actives lie on both sides; binding response (% of control), % at 10 µM; hit rate 0.38% among 220,000; AID 1441, 2008;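 further: Galphao activated by GDP with aluminum fluoride before binding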
Target sequence (O15492 whole entry, looked up): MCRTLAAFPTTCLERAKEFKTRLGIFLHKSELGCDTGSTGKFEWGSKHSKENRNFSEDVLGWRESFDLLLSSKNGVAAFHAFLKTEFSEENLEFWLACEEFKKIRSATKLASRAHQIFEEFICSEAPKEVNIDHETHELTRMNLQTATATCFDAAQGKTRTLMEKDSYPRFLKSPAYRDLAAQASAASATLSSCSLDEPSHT
Target sequence (P09471 whole entry, looked up): as the sequence (P09471 whole entry, looked up) above
Avidin fluor: green autofluorescence of compounds with avidin beads – biophysical, 488/530 nm, flow cytometry, artefact control, profiling panel; compound fluorescence 488/530 nm; hits give high values; fluorescence (KMESF) at 10 µM; hit rate 0.38% among 220,000; AID 1775, 2009; in the data active means fluorescence above about 47
RGS4-Gao reg: modulators of RGS4 binding to Galphao, primary screen, biochemical, multiplexed bead flow cytometry; Guanine nucleotide-binding protein G(o) subunit alpha (Homo sapiens), P09471; AID 1415, 2008; actives lie on both sides; binding response (% of control), % at 10 µM; hit rate 0.33% among 220,000; in the data active means binding response below about 49% or above about 150%; inactive means in between;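 further: fluorescent Galphao activated with aluminum fluoride binding bead-coupled RGS4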
RGS4-Gao HTS: modulators of RGS–Galpha-o binding, primary screen, biochemical, multiplexed beads, flow cytometry, RGS4/7/8/16/19; shares compounds with RGS16-Gao HTS; AID 1504, 2009; multiplexed bead flow cytometry; hit rate 99% among 1,600; RGS4–Galpha-o binding response, % at 10 µM;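 further: fluorescently labeled Galpha-o bound to GDP with aluminium fluoride binding biotinylated RGS beads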
Biotin-avidin: disruption of biotin probe capture by avidin, counter-screen for RGS protein interaction modulators, biochemical, flow cytometry, bead-based; inhibition, % at 10 µM; 1,700 tested, under 10 active; shares compounds with RGS16-Gao HTS; streptavidin beads, fluorescein-biotin binding;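 active means inhibition above 50%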;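 further: median green fluorescence of gated singlet beads compared with DMSO control wells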
RGS8-Gao confirm: RGS8-Galphao binding modulators, confirmation, biochemical, multiplexed bead flow cytometry, single concentration; shares compounds with RGS16-Gao HTS; bead-based flow cytometry RGS8-Galphao binding, fluorescence; actives lie on both sides; binding response (% of control), % at 10 µM; hit rate 3% among 1,700; AID 1836, 2009; in the data active means binding response below about 72% or above about 130%; inactive means in between;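 further: Galphao activated as GDP AlF4 complex before binding bead RGS8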
RGS7-Gao confirm: RGS7-Galphao binding modulators, confirmation, biochemical, multiplexed bead flow cytometry, single concentration; bead-based flow cytometry RGS7-Galphao binding; actives lie on both sides; shares compounds with RGS16-Gao HTS; response (percent of control binding), % at 10 µM; hit rate 7.8% among 1,700; in the data active means response below about 75% or above about 130%; inactive means in between;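 further: fluorescent Galphao activated with GDP and aluminum fluoride binding bead-coupled RGS7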
RGS16-Gao conf: modulators of RGS16-Galphao protein binding, confirmation, biochemical, single concentration, multiplexed bead flow cytometry | bead-based flow cytometry; actives lie on both sides | AID 1838, 2009 | shares compounds with RGS16-Gao HTS | hit rate 4% among 1,700 | response (% of control binding), % at 10 µM; in the data active means response below about 74% or above about 130%; inactive means in between;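 further: Galphao activated as the GDP aluminium fluoride complex binding bead-coupled RGS16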
RGS4-Gao single: modulators of RGS4-Galphao protein binding, confirmation, biochemical, single concentration, multiplexed bead flow cytometry. AID 1840, 2009. binding response (% of control), % at 10 µM. actives lie on both sides. shares compounds with RGS16-Gao HTS. hit rate 4% among 1,700; in the data active means binding response below about 74% or above about 130%; inactive means in between
RGS19-Gao single: regulators of RGS19-Galphao binding, confirmation, biochemical, single point, multiplexed bead flow cytometry; shares compounds with RGS16-Gao HTS; bead-based flow cytometry RGS19-Galphao binding; actives lie on both sides; response (percent of control binding), % at 10 µM; hit rate 5% among 1,700; in the data active means response below about 50% or above about 160%; inactive means in between
Hits are given with their value; n = inactive; u = inconclusive; x = no result given; [ ] = dose if it differs, or a comment. Hits are enriched below; roughly 1.2% of the tested compounds scored in any of these assays. Unless noted, how the calls were made is not given here.

SMILES	GSH fluor	RGS8-Gao reg	RGS7-Gao	RGS16-Gao HTS	Avidin fluor	RGS4-Gao reg	RGS4-Gao HTS	Biotin-avidin	RGS8-Gao confirm	RGS7-Gao confirm	RGS16-Gao conf	RGS4-Gao single	RGS19-Gao single
O=C1OC(COc2ccc(Br)cc2)CN1c1ccccc1 (centres undefined)	x	n	u	n	n	n	x	x	x	x	x	x	x
Cc1c(N2C(=O)CSC2c2ccc([N+](=O)[O-])cc2)c(=O)n(-c2ccccc2)n1C (centres undefined)	x	n	u	n	n	163.7[activator]	x	n	n	n	n	n	n
O=C(CCC1CCCN(C(=O)c2cncs2)C1)NCc1ccc(F)c(F)c1 (centres undefined)	n	n	231[activator]	n	220	n	109	n	n	n	n	n	n
Cc1c2cnn(-c3ccccc3)c(=O)c2c(C)n1CCCC(=O)NCCN1CCN(C)CC1	x	n	u	n	n	n	x	x	x	x	x	x	x
COc1ccc(C(=O)NC(=S)N2CCOCC2)cc1OC	n	n	n	n	n	n	x	x	x	x	x	x	x
CC1(C)Cc2c(sc(NC(=O)c3ccco3)c2C#N)CO1	n	2.6	-35	-105	x	-105	x	n	n	n	n	n	n
COC(=O)C1=C(C)NC2=C(C(=O)CC(C)(C)C2)C1c1ccsc1 (centres undefined)	n	25	25	18	n	28	x	n	n	n	n	n	n
CCO[C@@H]1OC(C(=O)N2CCN(Cc3ccc4c(c3)OCO4)CC2)=C[C@H](c2cn(C(C)=O)c3ccccc23)[C@H]1CCCO	n	n	167[activator]	n	n	n	137	n	n	n	n	n	n
COc1ccc2[nH]c(=O)c(COC(=O)c3cccs3)cc2c1	n	22	20	n	n	21	x	n	n	n	n	n	n
Cc1ccc(C(=O)Nc2ccc(S(=O)(=O)N3CCc4ccccc43)cc2)o1	n	n	n	n	n	n	x	x	x	x	x	x	x
Nc1nonc1C(=O)N/N=C/c1ccc(-c2cccc(C(=O)O)c2)o1	n	n	n	n	n	n	x	x	x	x	x	x	x
COc1ccc(CNC(=O)CCSCc2cccc(Cl)c2)cc1	n	n	177[activator]	n	92	157[activator]	x	n	n	n	n	n	n
O=C(Nc1cccc([N+](=O)[O-])c1)Nc1cccc([N+](=O)[O-])c1	n	n	n	n	n	n	x	x	x	x	x	x	x
CC(=O)Nc1ccc(NC(=S)Nc2ccccc2)cc1	n	x	x	x	x	x	x	n	n	n	n	n	n
COc1ccccc1-n1cnnc1SCC(=O)c1ccc[nH]1	n	10.0	-11.1	-33.6	n	-30.0	x	n	n	n	n	n	n
Cc1ccccc1NC(=O)c1cc([N+](=O)[O-])ccc1NCCN1C(=O)CCC1=O	n	n	n	n	n	n	x	x	x	x	x	x	x
CCOC(=O)C(NCCCO)c1ccccc1 (centres undefined)	n	x	x	x	x	x	x	n	n	n	n	n	n
O=C(COC(=O)CSc1ccc2ccccc2c1Br)NC1CC1	n	n	n	n	n	n	x	x	x	x	x	x	x
Cc1cc(S(=O)(=O)N2CCN(c3ccccc3C)CC2)ccc1F	n	n	n	n	n	n	x	x	x	x	x	x	x
O=C(c1ccco1)N(CCC(c1ccccc1)c1ccco1)Cc1ccco1 (centres undefined)	n	12.0	14.0	2.3	n	22.8	x	n	n	n	n	n	n
CCOC(=O)c1cc2sccc2n1CC(=O)N1CCCC1	n	n	150.4[activator]	n	48	n	113.4	n	n	n	n	n	n
S=C(Nc1ccc2c(c1)OCO2)Nc1ccc2c(c1)OCO2	n	141[activator]	159[activator]	n	n	n	142	n	n	n	n	n	n
CCOC(=O)Nc1ccc(C)cc1NC(=O)OCC	n	n	n	n	n	n	x	x	x	x	x	x	x
CCOC(=O)c1sc(NC(=O)COC(=O)C(CCSC)NC(C)=O)nc1C (centres undefined)	n	n	n	9.0	n	n	86	n	n	n	n	n	n
COc1ccc(/C=N/n2cnn(Cc3ccccc3Cl)c2=S)cc1	n	14.8	u	12.2	n	22.9	x	n	n	n	n	n	n
SMILES	GSH fluor	RGS8-Gao reg	RGS7-Gao	RGS16-Gao HTS	Avidin fluor	RGS4-Gao reg	RGS4-Gao HTS	Biotin-avidin	RGS8-Gao confirm	RGS7-Gao confirm	RGS16-Gao conf	RGS4-Gao single	RGS19-Gao single
COc1ccccc1NC(=O)Cn1nnc2sc3c(c2c1=O)CC(C)(C)OC3	x	n	u	n	n	n	x	x	x	x	x	x	x
COc1ccccc1C1CCN(c2cc(O)ccc2[N+](=O)[O-])CC1	x	n	u	n	n	n	x	x	x	x	x	x	x
CN(C)C(=O)CSc1nc2ccccc2c(=O)[nH]1	n	n	277[activator]	n	165	n	127	n	n	n	n	n	n
O=C(Nc1cccc2ccccc12)N1CCOCC1	n	n	n	n	n	n	x	x	x	x	x	x	x
COC(=O)c1nnn(-c2cc(Cl)cc(Cl)c2)c1C(=O)OC	x	n	u	n	n	n	x	x	x	x	x	x	x
CCC(CC)NC(=O)Nc1ccc(C)cc1	x	n	u	n	n	n	x	x	x	x	x	x	x
